Data as given in PubChem BioAssay AID1159580 (chemical genetic matrix, 2015).
Screen size: about 5,500 compounds; about 2,000 (36%) were called active. About 18% were inconclusive and are not listed. Rule as the data show it: active = normalized growth mostly below about 0.91 (no sharp cut-off); inconclusive = no clear call, values can overlap the other calls; inactive = mostly above about 0.92. The list shows a part of the results.

Experiment: chemical genetic growth profiling, strain panel (AID 1159580);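 also: tested at 20 µM; growth read once vehicle control cultures reached saturation at 30 °C; 1 = growth at the plate median or of vehicle wells; lower values mean less growth of the strain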
Conditions: S. cerevisiae deletion strains, growth OD

Measured: normalized growth

COc1ccc(-c2coc3cc(O)ccc3c2=O)c(O)c1O
active: locus YAL021C, strain ccr4, hits give low values 0.817 | locus YAL026C, strain drs2, hits give low values 0.818 | locus YAL030W, strain snc1, hits give low values 0.874 | locus YBL061C, strain skt5, hits give low values 0.825 | locus YBR023C, strain chs3, hits give low values 0.877 | locus YBR231C, strain swc5, hits give low values 0.837 | locus YBR279W, strain paf1, hits give low values 0.893 | locus YCL011C, strain gbp2, hits give low values 0.898 | locus YDR069C, strain doa4, hits give low values 0.762 | locus YDR297W, strain sur2, hits give low values 0.898 | locus YDR334W, strain swr1, hits give low values 0.872 | locus YER015W, strain faa2, hits give low values 0.737 | locus YFR010W, strain ubp6, hits give low values 0.873 | locus YGL173C, strain kem1, hits give low values 0.671 | locus YGL253W, strain hxk2, hits give low values 0.881 | locus YHR027C, strain rpn1, hits give low values 0.669 | locus YHR142W, strain chs7, hits give low values 0.86 | locus YJL164C, strain tpk1, hits give low values 0.863 | locus YJL166W, strain qcr8, hits give low values 0.817 | locus YKL160W, strain elf1, hits give low values 0.902 | locus YLR262C, strain YPT6 (second series), hits give low values 0.743 | locus YLR342W, strain FKS1, hits give low values 0.753 | locus YLR357W, strain rsc2, hits give low values 0.749 | locus YMR058W, strain fet3, hits give low values 0.333 | locus YNL209W, strain ssb2, hits give low values 0.633 | locus YOR083W, strain WHI5, hits give low values 0.866 | locus YOR106W, strain vam3, hits give low values 0.542 | locus YOR265W, strain rbl2, hits give low values 0.918 | locus YPL051W, strain arl3, hits give low values 0.686 | locus YPL106C, strain sse1, hits give low values 0.813
inactive: locus YBR009C, strain hhf1, hits give low values 0.955 | locus YBR171W, strain sec66, hits give low values 0.984 | locus YCL016C, strain dcc1, hits give low values 0.94 | locus YCL061C, strain MRC1, hits give low values 0.925 | locus YCL069W, strain vba3, hits give low values 0.979 | locus YCR088W, strain abp1, hits give low values 0.971 | locus YDL005C, strain med2, hits give low values 0.979 | locus YDL040C, strain nat1, hits give low values 0.999 | locus YDR001C, strain nth1, hits give low values 0.976 | locus YDR137W, strain rgp1, hits give low values 1.06 | locus YDR159W, strain sac3, hits give low values 1.05 | locus YDR195W, strain ref2 0.992 | locus YDR335W, strain msn5, hits give low values 0.948 | locus YDR392W, strain spt3, hits give low values 0.869 | locus YEL003W, strain gim4, hits give low values 0.977 | locus YEL037C, strain rad23, hits give low values 0.969 | locus YEL061C, strain CIN8 (second series), hits give low values 0.963 | locus YER016W, strain bim1, hits give low values 0.94 | locus YER111C, strain swi4, hits give low values 0.933 | locus YER155C, strain BEM2 (second series), hits give low values 0.944 | locus YGL167C, strain pmr1, hits give low values 0.979 | locus YGL227W, strain vid30, hits give low values 0.989 | locus YGL240W, strain doc1, hits give low values 0.964 | locus YHR013C, strain ard1, hits give low values 0.861 | locus YHR030C, strain SLT2, hits give low values 1.02 | locus YHR079C, strain IRE1, hits give low values 1.02 | locus YJL092W, strain hpr5, hits give low values 0.975 | locus YJL095W, strain BCK1 (second series), hits give low values 0.952 | locus YJL095W, strain BCK1, hits give low values 1.01 | locus YJL115W, strain asf1, hits give low values 0.968 | locus YJL129C, strain trk1, hits give low values 1.03 | locus YJL154C, strain vps35, hits give low values 0.988 | locus YJR066W, strain TOR1, hits give low values 0.927 | locus YKR026C, strain gcn3, hits give low values 0.995 | locus YKR091W, strain srl3, hits give low values 0.991 | locus YLL001W, strain dnm1, hits give low values 0.971 | locus YLL026W, hits give low values 0.98 | locus YLL041C, strain sdh2, hits give low values 0.968 | locus YLR027C, strain aat2, hits give low values 0.93 | locus YLR113W, strain HOG1, hits give low values 1.01 | locus YLR221C, strain rsa3, hits give low values 0.92 | locus YLR258W, strain gsy2, hits give low values 0.947 | locus YLR320W, strain mms22, hits give low values 0.905 | locus YLR370C, strain arc18, hits give low values 0.916 | locus YLR384C, strain iki3, hits give low values 0.998 | locus YML120C, strain ndi1, hits give low values 1 | locus YMR125W, strain sto1, hits give low values 1.01 | locus YMR129W, hits give low values 0.967 | locus YMR205C, strain PFK2, hits give low values 0.971 | locus YMR231W, strain pep5, hits give low values 0.937 | locus YNL071W, strain lat1, hits give low values 0.955 | locus YNL183C, strain NPR1, hits give low values 0.965 | locus YNL248C, strain rpa49, hits give low values 0.939 | locus YNL322C, strain KRE1 (second series), hits give low values 0.974 | locus YNR049C, strain mso1, hits give low values 0.982 | locus YOR001W, strain rrp6, hits give low values 0.988 | locus YOR070C, strain gyp1, hits give low values 0.943 | locus YOR080W, strain dia2, hits give low values 0.986 | locus YOR231W, strain MKK1, hits give low values 1.04 | locus YOR270C, strain vph1, hits give low values 0.96 | locus YOR290C, strain snf2, hits give low values 0.961 | locus YPL078C, strain atp4, hits give low values 0.991 | locus YPL240C, strain hsp82, hits give low values 0.975 | locus YPL256C, strain CLN2, hits give low values 1.02
